Assays:
Assay in all cases: DAPPL (digital affinity profiling via proximity ligation, sequencing); 10 mM Tris-HCl pH 7.5, 50 mM NaCl, 1 mM DTT, 4% glycerol, room temperature, 30 min; GST-TFs on glutathione beads, 16-mer random dsDNA library, 0.1% formaldehyde crosslink after washing; high values mean tight binding
Conditions in all cases: protein: recombinant; tags: N-terminal GST; dsDNA, one strand shown
[1] = target: T1, FLI1 (Homo sapiens, UniProt Q01543 1-452)
T1 sequence: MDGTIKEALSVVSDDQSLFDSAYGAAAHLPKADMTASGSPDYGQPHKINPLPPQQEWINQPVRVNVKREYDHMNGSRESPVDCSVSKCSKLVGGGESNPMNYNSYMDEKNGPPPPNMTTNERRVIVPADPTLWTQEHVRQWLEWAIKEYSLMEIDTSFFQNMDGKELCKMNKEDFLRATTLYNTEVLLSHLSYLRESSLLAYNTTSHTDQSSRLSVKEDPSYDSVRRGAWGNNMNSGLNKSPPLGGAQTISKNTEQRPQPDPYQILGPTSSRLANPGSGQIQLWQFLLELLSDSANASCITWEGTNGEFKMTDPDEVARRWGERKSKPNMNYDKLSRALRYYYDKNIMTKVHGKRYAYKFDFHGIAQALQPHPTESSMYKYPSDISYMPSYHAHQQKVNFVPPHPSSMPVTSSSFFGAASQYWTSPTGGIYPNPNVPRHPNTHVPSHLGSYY
Procedure, shortened: (§1)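 Human transcription factors fused to GST were expressed in yeast, captured on glutathione beads, given DNA barcodes and pooled with a GST-only negative control. Pools were incubated with 200 nmole of a 16-mer random double-stranded DNA library in Tris/NaCl/DTT/glycerol buffer at room temperature for 30 min. They were then washed, crosslinked with 0.1% formaldehyde, proximity-ligated (BsaI/T4 ligase, 1 h, 37 °C), PCR-amplified and sequenced on an Illumina NextSeq500. Binding signal is each 6-mer's read frequency for a factor divided by its frequency for the GST control.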

[2] = target: T2, GABPA (Homo sapiens, UniProt Q06546 1-454)
T2 sequence: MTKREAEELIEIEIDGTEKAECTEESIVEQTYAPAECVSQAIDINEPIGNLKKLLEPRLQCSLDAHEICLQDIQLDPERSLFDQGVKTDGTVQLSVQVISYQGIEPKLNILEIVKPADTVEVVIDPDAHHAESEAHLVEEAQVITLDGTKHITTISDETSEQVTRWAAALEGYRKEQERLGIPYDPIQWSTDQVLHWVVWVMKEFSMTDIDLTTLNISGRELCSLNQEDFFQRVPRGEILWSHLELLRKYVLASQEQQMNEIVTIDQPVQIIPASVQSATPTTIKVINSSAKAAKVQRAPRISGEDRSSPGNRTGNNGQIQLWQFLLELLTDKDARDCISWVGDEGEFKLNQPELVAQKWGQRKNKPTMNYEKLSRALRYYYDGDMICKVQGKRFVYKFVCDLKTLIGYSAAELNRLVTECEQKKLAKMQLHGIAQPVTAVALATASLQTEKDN
Procedure, shortened: as §1

[3] = target: T3, ERG (Homo sapiens, UniProt P11308 1-479)
T3 sequence: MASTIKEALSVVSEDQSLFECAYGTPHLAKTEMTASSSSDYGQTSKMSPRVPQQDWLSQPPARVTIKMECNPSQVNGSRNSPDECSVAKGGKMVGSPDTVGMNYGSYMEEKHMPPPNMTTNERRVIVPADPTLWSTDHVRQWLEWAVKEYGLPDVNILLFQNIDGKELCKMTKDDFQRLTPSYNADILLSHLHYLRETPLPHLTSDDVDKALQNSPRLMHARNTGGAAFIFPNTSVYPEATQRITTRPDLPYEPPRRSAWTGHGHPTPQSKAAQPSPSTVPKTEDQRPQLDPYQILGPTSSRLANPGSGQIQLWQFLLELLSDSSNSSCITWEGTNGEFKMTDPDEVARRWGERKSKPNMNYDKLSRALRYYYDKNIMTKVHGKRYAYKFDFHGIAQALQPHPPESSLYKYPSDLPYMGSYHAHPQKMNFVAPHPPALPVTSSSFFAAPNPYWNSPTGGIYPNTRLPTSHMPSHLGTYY
Procedure, shortened: as §1

[4] = target: ELF1 (Homo sapiens, UniProt P32519 1-619)
Procedure, shortened: as §1

[5] = target: T4, EHF (Homo sapiens, UniProt Q9NZC4 1-300)
T4 sequence: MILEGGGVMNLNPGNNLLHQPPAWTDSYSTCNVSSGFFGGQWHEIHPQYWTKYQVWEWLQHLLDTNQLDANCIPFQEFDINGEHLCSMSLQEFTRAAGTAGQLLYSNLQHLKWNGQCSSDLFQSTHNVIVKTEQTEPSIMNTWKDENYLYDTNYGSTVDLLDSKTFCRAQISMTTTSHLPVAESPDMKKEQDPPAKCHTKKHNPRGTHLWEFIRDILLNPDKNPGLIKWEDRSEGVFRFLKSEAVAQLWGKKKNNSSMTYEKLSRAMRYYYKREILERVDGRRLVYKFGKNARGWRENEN
Procedure, shortened: as §1

[6] = target: SPIB (Homo sapiens, UniProt Q01892 1-262)
Procedure, shortened: as §1

[7] = target: T5, ELK3 (Homo sapiens, UniProt P41970 1-407)
T5 sequence: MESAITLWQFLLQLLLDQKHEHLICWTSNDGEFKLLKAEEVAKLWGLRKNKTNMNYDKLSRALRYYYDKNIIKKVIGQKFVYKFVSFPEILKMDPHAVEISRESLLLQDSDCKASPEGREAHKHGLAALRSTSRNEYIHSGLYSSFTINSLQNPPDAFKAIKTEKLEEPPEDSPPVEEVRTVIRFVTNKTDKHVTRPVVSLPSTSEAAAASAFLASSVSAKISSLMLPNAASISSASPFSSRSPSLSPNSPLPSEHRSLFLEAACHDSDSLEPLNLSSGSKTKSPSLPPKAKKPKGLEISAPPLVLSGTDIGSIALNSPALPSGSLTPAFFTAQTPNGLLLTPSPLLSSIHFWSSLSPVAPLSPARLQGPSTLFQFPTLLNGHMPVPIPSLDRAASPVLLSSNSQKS
Procedure, shortened: as §1

[8] = target: T6, SPIC (Homo sapiens, UniProt Q8N5J4 1-248)
T6 sequence: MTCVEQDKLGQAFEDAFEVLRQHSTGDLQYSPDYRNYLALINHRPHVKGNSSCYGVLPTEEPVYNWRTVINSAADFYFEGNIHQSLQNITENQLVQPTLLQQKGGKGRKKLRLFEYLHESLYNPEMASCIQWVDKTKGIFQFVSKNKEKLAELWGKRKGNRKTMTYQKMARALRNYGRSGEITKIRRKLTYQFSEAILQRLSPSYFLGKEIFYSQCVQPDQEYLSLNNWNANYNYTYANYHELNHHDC
Procedure, shortened: as §1

[9] = target: ELF4 (Homo sapiens, UniProt Q99607 1-663)
Procedure, shortened: as §1

[10] = target: T7, ELK4 (Homo sapiens, UniProt P28324-2 1-405)
T7 sequence: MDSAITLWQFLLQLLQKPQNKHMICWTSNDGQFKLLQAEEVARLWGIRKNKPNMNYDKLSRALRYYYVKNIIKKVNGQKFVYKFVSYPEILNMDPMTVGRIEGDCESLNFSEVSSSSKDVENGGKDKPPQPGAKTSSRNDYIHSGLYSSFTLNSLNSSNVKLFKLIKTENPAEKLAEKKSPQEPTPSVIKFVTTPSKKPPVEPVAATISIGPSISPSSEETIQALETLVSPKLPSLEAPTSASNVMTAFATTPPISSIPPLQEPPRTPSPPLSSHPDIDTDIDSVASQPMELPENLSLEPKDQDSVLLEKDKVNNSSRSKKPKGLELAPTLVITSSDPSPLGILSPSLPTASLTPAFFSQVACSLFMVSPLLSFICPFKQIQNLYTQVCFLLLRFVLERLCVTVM
Procedure, shortened: as §1

[11] = target: T8, ETV2 (Homo sapiens, UniProt O00321 1-342)
T8 sequence: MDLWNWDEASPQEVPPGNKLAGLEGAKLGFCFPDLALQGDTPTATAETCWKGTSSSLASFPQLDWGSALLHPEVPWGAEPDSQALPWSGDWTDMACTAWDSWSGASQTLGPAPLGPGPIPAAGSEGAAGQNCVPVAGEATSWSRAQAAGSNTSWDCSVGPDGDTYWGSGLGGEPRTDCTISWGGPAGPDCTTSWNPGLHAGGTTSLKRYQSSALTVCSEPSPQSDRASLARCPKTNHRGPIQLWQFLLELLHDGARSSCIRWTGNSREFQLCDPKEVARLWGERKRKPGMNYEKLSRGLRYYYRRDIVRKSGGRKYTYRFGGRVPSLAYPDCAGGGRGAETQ
Procedure, shortened: as §1

[12] = target: T9, ELF3 (Homo sapiens, UniProt P78545 1-371)
T9 sequence: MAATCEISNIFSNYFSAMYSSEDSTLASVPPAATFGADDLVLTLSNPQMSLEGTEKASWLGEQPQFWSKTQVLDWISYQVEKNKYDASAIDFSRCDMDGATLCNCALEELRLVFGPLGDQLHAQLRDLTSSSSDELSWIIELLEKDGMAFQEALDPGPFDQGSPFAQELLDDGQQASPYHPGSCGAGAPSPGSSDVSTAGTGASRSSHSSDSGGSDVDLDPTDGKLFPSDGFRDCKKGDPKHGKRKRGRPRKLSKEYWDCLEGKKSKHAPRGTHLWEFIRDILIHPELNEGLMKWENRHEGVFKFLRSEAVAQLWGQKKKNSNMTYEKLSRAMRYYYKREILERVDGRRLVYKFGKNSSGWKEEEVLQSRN
Procedure, shortened: as §1

[13] = target: T10, ERF (Homo sapiens, UniProt P50548 1-548)
T10 sequence: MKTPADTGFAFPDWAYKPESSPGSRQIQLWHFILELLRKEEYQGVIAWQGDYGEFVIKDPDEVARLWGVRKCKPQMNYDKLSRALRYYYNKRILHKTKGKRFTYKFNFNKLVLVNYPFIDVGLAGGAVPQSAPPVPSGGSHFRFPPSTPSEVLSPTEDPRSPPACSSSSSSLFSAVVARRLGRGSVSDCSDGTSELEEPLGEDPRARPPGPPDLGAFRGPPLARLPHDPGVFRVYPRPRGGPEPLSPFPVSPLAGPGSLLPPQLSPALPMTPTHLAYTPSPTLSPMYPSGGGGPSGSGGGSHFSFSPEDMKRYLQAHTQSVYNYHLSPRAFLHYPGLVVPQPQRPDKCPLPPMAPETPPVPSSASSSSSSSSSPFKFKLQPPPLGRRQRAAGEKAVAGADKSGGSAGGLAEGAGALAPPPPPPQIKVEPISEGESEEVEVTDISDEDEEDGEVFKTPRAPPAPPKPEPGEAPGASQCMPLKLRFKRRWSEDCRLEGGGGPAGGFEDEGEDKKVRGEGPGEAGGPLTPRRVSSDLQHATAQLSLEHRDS
Procedure, shortened: as §1

[14] = target: T11, ETV3L (Homo sapiens, UniProt Q6ZN32 1-361)
T11 sequence: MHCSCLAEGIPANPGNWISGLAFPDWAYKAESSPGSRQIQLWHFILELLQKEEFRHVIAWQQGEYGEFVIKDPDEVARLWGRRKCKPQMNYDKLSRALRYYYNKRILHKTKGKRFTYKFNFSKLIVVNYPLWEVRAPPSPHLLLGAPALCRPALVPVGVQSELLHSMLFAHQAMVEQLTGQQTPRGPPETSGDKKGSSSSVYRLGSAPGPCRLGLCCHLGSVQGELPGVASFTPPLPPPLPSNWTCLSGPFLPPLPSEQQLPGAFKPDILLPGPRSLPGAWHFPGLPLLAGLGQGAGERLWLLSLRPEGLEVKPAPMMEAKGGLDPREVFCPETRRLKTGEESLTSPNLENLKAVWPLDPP
Procedure, shortened: as §1

[15] = target: T12, ETS2 (Homo sapiens, UniProt P15036 1-469)
T12 sequence: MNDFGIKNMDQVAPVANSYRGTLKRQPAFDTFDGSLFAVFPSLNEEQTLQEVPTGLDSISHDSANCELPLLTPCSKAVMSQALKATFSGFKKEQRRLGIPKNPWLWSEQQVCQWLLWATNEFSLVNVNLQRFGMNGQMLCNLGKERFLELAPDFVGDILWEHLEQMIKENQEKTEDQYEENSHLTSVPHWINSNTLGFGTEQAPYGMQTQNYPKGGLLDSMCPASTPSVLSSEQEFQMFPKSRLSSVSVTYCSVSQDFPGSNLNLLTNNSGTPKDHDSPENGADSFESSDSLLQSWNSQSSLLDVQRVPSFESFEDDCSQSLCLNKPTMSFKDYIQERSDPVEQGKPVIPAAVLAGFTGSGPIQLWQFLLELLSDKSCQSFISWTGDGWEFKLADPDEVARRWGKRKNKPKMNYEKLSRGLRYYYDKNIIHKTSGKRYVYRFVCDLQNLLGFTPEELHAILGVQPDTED
Procedure, shortened: as §1

[16] = target: T13, ETV7 (Homo sapiens, UniProt Q9Y603 1-341)
T13 sequence: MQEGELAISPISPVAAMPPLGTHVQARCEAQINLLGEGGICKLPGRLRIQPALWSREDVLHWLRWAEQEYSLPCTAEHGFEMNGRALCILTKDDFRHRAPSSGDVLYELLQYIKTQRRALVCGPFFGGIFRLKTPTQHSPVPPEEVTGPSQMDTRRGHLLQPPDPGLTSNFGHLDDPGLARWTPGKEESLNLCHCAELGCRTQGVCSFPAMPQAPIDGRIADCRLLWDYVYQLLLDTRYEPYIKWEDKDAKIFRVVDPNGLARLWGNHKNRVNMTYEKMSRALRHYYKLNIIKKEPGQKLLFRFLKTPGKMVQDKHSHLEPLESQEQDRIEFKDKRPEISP
Procedure, shortened: as §1

[17] = target: ETV6 (Homo sapiens, UniProt P41212 1-452)
Procedure, shortened: as §1

Sequence of SPIB (Q01892 whole entry): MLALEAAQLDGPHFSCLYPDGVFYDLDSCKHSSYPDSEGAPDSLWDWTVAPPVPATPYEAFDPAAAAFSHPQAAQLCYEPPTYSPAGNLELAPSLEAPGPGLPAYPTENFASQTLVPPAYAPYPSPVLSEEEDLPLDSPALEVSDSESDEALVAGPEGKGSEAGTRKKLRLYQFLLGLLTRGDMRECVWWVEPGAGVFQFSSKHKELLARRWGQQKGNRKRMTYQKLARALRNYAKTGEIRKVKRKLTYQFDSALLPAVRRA
Sequence of ELF1 (P32519 whole entry): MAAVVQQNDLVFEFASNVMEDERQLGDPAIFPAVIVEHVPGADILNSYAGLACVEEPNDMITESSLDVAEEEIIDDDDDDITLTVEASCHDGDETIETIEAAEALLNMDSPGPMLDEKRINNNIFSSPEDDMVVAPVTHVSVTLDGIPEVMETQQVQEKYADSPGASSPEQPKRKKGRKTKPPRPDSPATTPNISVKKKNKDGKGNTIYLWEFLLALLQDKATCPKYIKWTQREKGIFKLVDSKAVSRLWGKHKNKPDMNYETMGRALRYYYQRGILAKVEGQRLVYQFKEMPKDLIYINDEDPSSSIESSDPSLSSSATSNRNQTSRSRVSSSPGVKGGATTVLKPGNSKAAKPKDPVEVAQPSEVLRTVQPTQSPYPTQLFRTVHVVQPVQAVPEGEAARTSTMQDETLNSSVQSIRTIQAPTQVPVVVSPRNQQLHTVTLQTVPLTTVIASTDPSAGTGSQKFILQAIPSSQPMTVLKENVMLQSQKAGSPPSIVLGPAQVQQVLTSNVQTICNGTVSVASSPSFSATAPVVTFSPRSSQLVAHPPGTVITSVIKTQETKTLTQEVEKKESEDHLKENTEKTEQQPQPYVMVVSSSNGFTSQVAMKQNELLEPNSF
Sequence of ELF4 (Q99607 whole entry): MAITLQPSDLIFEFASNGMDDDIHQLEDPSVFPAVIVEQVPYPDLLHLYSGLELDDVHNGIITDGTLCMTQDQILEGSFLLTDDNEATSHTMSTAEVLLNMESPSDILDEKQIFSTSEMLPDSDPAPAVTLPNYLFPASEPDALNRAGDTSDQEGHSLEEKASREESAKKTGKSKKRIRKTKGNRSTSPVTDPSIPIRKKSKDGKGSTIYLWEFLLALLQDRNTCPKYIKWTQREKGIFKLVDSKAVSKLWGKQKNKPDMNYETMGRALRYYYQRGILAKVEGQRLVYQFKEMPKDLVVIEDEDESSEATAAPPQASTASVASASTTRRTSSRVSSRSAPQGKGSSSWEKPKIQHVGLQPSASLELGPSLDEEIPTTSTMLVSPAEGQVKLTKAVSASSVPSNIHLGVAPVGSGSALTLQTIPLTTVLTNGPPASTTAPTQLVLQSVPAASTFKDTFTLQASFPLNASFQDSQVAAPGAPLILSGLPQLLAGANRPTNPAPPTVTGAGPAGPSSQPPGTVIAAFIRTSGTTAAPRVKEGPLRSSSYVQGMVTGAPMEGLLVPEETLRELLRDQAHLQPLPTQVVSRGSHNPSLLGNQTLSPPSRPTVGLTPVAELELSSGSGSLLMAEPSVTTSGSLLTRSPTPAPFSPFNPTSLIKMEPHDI
Sequence of ETV6 (P41212 whole entry): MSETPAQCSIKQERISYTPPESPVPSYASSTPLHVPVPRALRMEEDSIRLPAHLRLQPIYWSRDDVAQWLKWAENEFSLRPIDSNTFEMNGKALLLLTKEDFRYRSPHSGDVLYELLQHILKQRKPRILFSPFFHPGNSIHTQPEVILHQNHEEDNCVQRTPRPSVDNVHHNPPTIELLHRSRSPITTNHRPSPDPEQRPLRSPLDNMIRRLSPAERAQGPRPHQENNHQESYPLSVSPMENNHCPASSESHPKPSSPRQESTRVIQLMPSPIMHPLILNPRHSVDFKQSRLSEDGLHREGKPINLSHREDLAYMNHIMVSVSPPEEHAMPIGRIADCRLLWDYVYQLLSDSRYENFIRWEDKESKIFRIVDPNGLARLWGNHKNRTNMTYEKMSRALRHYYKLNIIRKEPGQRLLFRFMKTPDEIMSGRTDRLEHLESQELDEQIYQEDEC

Sequence: CATTGC
- binding signal [1]: 1.22 fold enrichment (6-mer frequency, TF over GST control)
- binding signal [2]: 1.08 fold enrichment (6-mer frequency, TF over GST control)
- binding signal [3]: 1.11 fold enrichment (6-mer frequency, TF over GST control)
- binding signal [4]: 1.09 fold enrichment (6-mer frequency, TF over GST control)
- binding signal [5]: 1.15 fold enrichment (6-mer frequency, TF over GST control)
- binding signal [6]: 1 fold enrichment (6-mer frequency, TF over GST control)
- binding signal [7]: 1.15 fold enrichment (6-mer frequency, TF over GST control)
- binding signal [8]: 1.16 fold enrichment (6-mer frequency, TF over GST control)
- binding signal [9]: 1.11 fold enrichment (6-mer frequency, TF over GST control)
- binding signal [10]: 1.04 fold enrichment (6-mer frequency, TF over GST control)
- binding signal [11]: 1.3 fold enrichment (6-mer frequency, TF over GST control)
- binding signal [12]: 1.04 fold enrichment (6-mer frequency, TF over GST control)
- binding signal [13]: 1.11 fold enrichment (6-mer frequency, TF over GST control)
- binding signal [14]: 1.08 fold enrichment (6-mer frequency, TF over GST control)
- binding signal [15]: 1.17 fold enrichment (6-mer frequency, TF over GST control)
- binding signal [16]: 1.14 fold enrichment (6-mer frequency, TF over GST control)
- binding signal [17]: 1.09 fold enrichment (6-mer frequency, TF over GST control)
